High-throughput results from PubChem BioAssay.
WT yeast gro inh: growth inhibition of WT yeast, mitochondrial fusion screen; mitochondrial fusion phenotypic screen, WT strain; inhibition, % at 10 µM; 190,000 tested, 2.1% active; AID 1362; in the data active means inhibition above about 58%; tested in S. cerevisiae
Calpain2 inh: calpain II (pig) inhibition; purified calpain II, fluorogenic peptide substrate, 30 min; inhibition, % at 16 µM; 220,000 tested, 0.37% active; AID 1236;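 active means inhibition above about 50%, limit read from the data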
ROMK mod: human ROMK K+ channel modulation, primary screen. Tet-inducible ROMK, thallium flux fluorescence; actives lie on both sides. P48048. 130,000 tested, 2% active. B-score at 10 µM;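 active means signal ratio slope over the read window, or its plate-corrected B-score, at least 3 SD from the plate mean, either direction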;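 further: B-score of the F/F0 ratio slope over 7 to 12 s after thallium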
Lmaj promast: inhibitors of Leishmania major promastigote growth; Leishmania major promastigotes, resazurin fluorescence viability; inhibition, % at 10 µM; 200,000 tested, 9% active; AID 1063; in the data active means inhibition above about 50%;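 further: promastigotes grown with compound for 44 hours at 28 °C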
KCC2 mod: modulators of human KCC2 chloride dependent transport; Q9H2X9; B-score of Tl+ flux slope (higher = more flux/activation; lower = inhibition) at 10 µM; KCC2 cells, thallium flux FluoZin-2 fluorescence; 190,000 tested, 2.2% active; AID 1456;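 active means thallium flux slope and its plate-corrected score both differing from the plate sample mean at a set confidence after two filtering rounds, in either direction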;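 further: slope of fluorescence scaled to starting intensity during 10 to 20 s after thallium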
* hit, by the source's call. Rows were chosen to be rich in hits. Some 12% of all compounds tested hit in one or more screens of this group.

Results for O=[N+]([O-])c1cc(C(F)(F)F)ccc1NCCCCNS(=O)(=O)c1ccc(Cl)cc1 ?
WT yeast gro inh: -7; Calpain2 inh: 21; ROMK mod: -0.45; Lmaj promast: 24; KCC2 mod: -0.43

Results for CC(NC(=O)C(=O)N/N=C\c1ccc([N+](=O)[O-])cc1)c1ccccc1 (stereo not given) ?
WT yeast gro inh: -10; Calpain2 inh: 18; ROMK mod: 0.93; Lmaj promast: -3; KCC2 mod: 0.1

Results for COc1ccc(NS(=O)(=O)c2ccc(N3CCOCC3)c(NC(=O)c3cccc(F)c3)c2)cc1 ?
WT yeast gro inh: -10; Calpain2 inh: -2; ROMK mod: -0.39; Lmaj promast: 13; KCC2 mod: -0.63

How did O=C(Nc1ccccc1)C1=C(c2ccccc2)S(=O)(=O)CCS1(=O)=O do in these assays?
WT yeast gro inh: 9; Calpain2 inh: -25; Lmaj promast: -1; KCC2 mod: -0.71

What do the screens show for `COc1ccccc1N(C)S(=O)(=O)c1ccc(C(=O)Nc2ccc(N3CCOCC3)cc2)cc1`?
WT yeast gro inh: -3; Calpain2 inh: -11; ROMK mod: -0.095; Lmaj promast: 99*; KCC2 mod: -0.42

How did Cc1coc(C)c1C(=O)CC1(O)C(=O)Nc2cc(Cl)cc(Cl)c21 (stereo not given) do in these assays?
WT yeast gro inh: 67*; Calpain2 inh: 7; Lmaj promast: 19; KCC2 mod: 0.2

Results for O=C1CN(C(=O)c2ccc(Br)o2)C(c2ccccc2)c2cc(Cl)ccc2N1 (stereo not given) ?
WT yeast gro inh: 22; Calpain2 inh: -13; Lmaj promast: 87*

How did CC(C)CCN1CCN(C2CCN(c3ccccc3)CC2)CC1CCO (stereo not given) do in these assays?
WT yeast gro inh: -15; Calpain2 inh: -9; ROMK mod: 0.07; Lmaj promast: 89*; KCC2 mod: -0.52

How did O=S(=O)(c1ccc(-c2nnc(SCc3ccccc3)o2)cc1)N1CCCC1 do in these assays?
WT yeast gro inh: 12; Calpain2 inh: -26; ROMK mod: -1.5; Lmaj promast: 85*; KCC2 mod: -0.22

Results for Cc1cc(Oc2ccc3ccccc3c2)nc(SCC(=O)c2ccccc2)n1 ?
WT yeast gro inh: 1; Calpain2 inh: 35; ROMK mod: 0.98; Lmaj promast: 93*; KCC2 mod: -1.1

How did O=C(NCCN1C(=O)S/C(=C/c2cccnc2)C1=O)C1CC(=O)N(Cc2ccccc2)C1 (stereo not given) do in these assays?
WT yeast gro inh: 8; Calpain2 inh: 27; ROMK mod: -0.94; Lmaj promast: -4; KCC2 mod: -0.016

How did Cc1ccc(-n2c(C)cc(/C=N/NC(=O)c3ccc(CN4CCOCC4)cc3)c2C)cc1 do in these assays?
WT yeast gro inh: 8; Calpain2 inh: 5; Lmaj promast: 53*

How did CC1CCC2C(=O)N(c3ccc(NC4CCN(Cc5ccccc5)CC4)c([N+](=O)[O-])c3)C(=O)C2C1 (stereo not given) do in these assays?
WT yeast gro inh: 9; Calpain2 inh: 28; Lmaj promast: 11; KCC2 mod: -2.8

What do the screens show for `CCN(CC)c1ccc(/C=N/NC(=O)C(O)(c2ccccc2)c2ccccc2)o1`?
WT yeast gro inh: -11; Calpain2 inh: -47; Lmaj promast: -1; KCC2 mod: -0.56

What do the screens show for `CC(C)(C)n1nnnc1C(c1cccs1)N(Cc1cccnc1)Cc1ccccc1Cl` (stereo not given)?
WT yeast gro inh: 74*; Calpain2 inh: 37; Lmaj promast: 100*; KCC2 mod: -1.1

How did CCCSc1cc(N2CCN(C)CC2)nc(-c2ccc(OC)cc2)n1 do in these assays?
WT yeast gro inh: 95*; Calpain2 inh: -27; ROMK mod: -0.025; Lmaj promast: 25; KCC2 mod: -0.26

Results for CCOc1ccc(-n2c(-c3ccc(OC)cc3)c[n+]3c2CCCCC3)cc1 ?
WT yeast gro inh: 12; Calpain2 inh: -10; Lmaj promast: 100*; KCC2 mod: 0.97

Results for CCN(CC)c1ccc(NC(=O)c2ccco2)cc1 ?
WT yeast gro inh: 23; Calpain2 inh: 18; Lmaj promast: -2; KCC2 mod: -0.0059

How did CCOC(=O)C1(Cc2ccccc2C(F)(F)F)CCN(C2CCC2)CC1 do in these assays?
WT yeast gro inh: 8; Calpain2 inh: -16; ROMK mod: 0.011; Lmaj promast: 61*; KCC2 mod: 0.23

How did Cc1nn(-c2ccc([N+](=O)[O-])cc2)c2c1C(c1cccc(Br)c1)N1C(=N2)C(=O)Nc2ccccc21 (stereo not given) do in these assays?
WT yeast gro inh: 9; Calpain2 inh: -14; ROMK mod: 0.51; Lmaj promast: 77*; KCC2 mod: -0.71

How did CCCCn1c(=O)[nH]c(=O)c2c1nc(COC(=O)c1c(C)noc1C)n2CCC do in these assays?
WT yeast gro inh: 9; Calpain2 inh: -22; ROMK mod: 0.24; Lmaj promast: 4; KCC2 mod: -1.6
